{"source": "PubChem BioAssay (NCI)", "note": "About 83,000 compounds went through this panel and 20% of them were active in at least one assay; those are over-represented in the sample as a whole.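 Negative percent growth values reflect cell death: -40 means 40% of the cells present at the start died, and -100 means all died.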 Values without a mark were called inactive. Active and inactive are the calls of the source. How the source made its calls: active means growth percent below 10; inactive means the rest.", "data": [{"tested_on": "SK-MEL-5 melanoma", "test": "NCI-60 one-dose screen, 48 h (100 = growth as untreated, 0 = no growth, -100 = all killed)", "details": "10 µM", "values": [{"smiles": "Cc1c(O)cnc2nn(-c3ccccc3)c(=N)n12", "growth": "101%"}, {"smiles": "CC[N+](C)(CC)CCO", "growth": "101%"}, {"smiles": "CCOC(=O)C/C(C)=N\\O", "growth": "100%"}, {"smiles": "COc1cc(CCN=Cc2ccccc2O)c([N+](=O)[O-])cc1OC", "growth": "101%"}, {"smiles": "O=[N+]([O-])c1ccc(CO)cc1", "growth": "101%"}, {"smiles": "O=C(Nc1ccccc1C(=O)NCC1CC1)c1cccs1", "growth": "98.7%"}, {"smiles": "COc1cc(CN)ccc1O", "growth": "102%"}, {"smiles": "N#CC(=Nc1cccc(F)c1)C1=C(O)c2ccccc2C1=O", "growth": "90.7%"}, {"smiles": "CC(=O)OCC1OC(OC2=C(CC=C(C)C)C(=O)c3ccccc3C2=O)C(OC(C)=O)C(OC(C)=O)C1OC(C)=O", "note": "(stereo unspecified)", "growth": "4.66% (active)"}, {"smiles": "O=[N+]([O-])c1ccccc1S(=O)c1ccccc1[N+](=O)[O-]", "growth": "95.7%"}, {"smiles": "CC(=O)OCC1CCCO1", "note": "(stereo unspecified)", "growth": "101%"}, {"smiles": "COc1cc(/C=C/C(=O)c2ccccc2)cc(OC)c1OC", "growth": "76.1%"}, {"smiles": "OC1OC(COC(c2ccccc2)(c2ccccc2)c2ccccc2)C(O)C(O)C1O", "note": "(stereo unspecified)", "growth": "100%"}, {"smiles": "O=C(NCCNC(=O)c1ccc(Cl)cc1Cl)c1ccc(Cl)cc1Cl", "growth": "98.5%"}, {"smiles": "CC(C)(N)COS(=O)(=O)O", "growth": "102%"}, {"smiles": "C=CCCCCCCCCCOC(C)=O", "growth": "101%"}, {"smiles": "O=C(NCc1ccco1)Nc1c(Cl)cc(Cl)cc1Cl", "growth": "100%"}, {"smiles": "CCOC(=O)C1=C(Nc2ccc(Br)cc2)C(=O)N(CC)C1", "growth": "97.7%"}, {"smiles": "S=C1NCc2cncnc2N1", "growth": "103%"}, {"smiles": "C/C(=N\\NC(=O)c1ccccc1N)c1ccccc1O", "growth": "60.5%"}, {"smiles": "CC(C)(C)n1nc(C2CC2)c(Br)c1NC(=O)c1ccccc1F", "growth": "99.7%"}, {"smiles": "O=C(O)CCC(NC(=O)OCc1ccccc1)C(=O)O", "note": "(stereo unspecified)", "growth": "101%"}, {"smiles": "Nc1ccccc1SC(CC(=O)c1ccccc1)c1c(Cl)cccc1Cl", "note": "(stereo unspecified)", "growth": "81.4%"}, {"smiles": "O=C(O)CSCSCC(=O)O", "growth": "103%"}, {"smiles": "NC(CSC(c1ccccc1)(c1ccccc1)c1ccccc1)C(=O)O", "note": "(stereo unspecified)", "growth": "26.3%"}, {"smiles": "CCCCC1C(=O)N(c2ccccc2)N(c2ccccc2)C1=O", "growth": "102%"}, {"smiles": "CCCC[P+](c1ccccc1)(c1ccccc1)c1ccccc1", "growth": "16.1%"}, {"smiles": "CC(CN1CCCCC1)NC(=O)c1scnc1-c1ccccc1", "note": "(stereo unspecified)", "growth": "101%"}, {"smiles": "COc1ccc(C(=O)C(Br)C(Br)C(=O)O)cc1", "note": "(stereo unspecified)", "growth": "101%"}, {"smiles": "O=C(OCC(O)C1OC(c2ccccc2)OC(COC(=O)c2ccccc2)C1O)c1ccccc1", "note": "(stereo unspecified)", "growth": "97.1%"}, {"smiles": "Nc1ccc(N)c([N+](=O)[O-])c1", "growth": "95.2%"}, {"smiles": "Cc1ccccc1C1N=C2Oc3ccccc3C=C2C(=O)N1", "note": "(stereo unspecified)", "growth": "30.7%"}, {"smiles": "O=C(Nc1ccccc1)OCCc1ccccc1", "growth": "99.3%"}, {"smiles": "Cc1cc(/C=C/c2ccc3cc(N(C)C)ccc3[n+]2C)c(C)n1-c1ccccc1", "growth": "-96.8% (active)"}]}, {"tested_on": "UACC-62 melanoma", "test": "NCI-60 one-dose screen, 48 h (100 = growth as untreated, 0 = no growth, -100 = all killed)", "details": "10 µM unless noted", "values": [{"smiles": "Cc1c(O)cnc2nn(-c3ccccc3)c(=N)n12", "growth": "106%"}, {"smiles": "CC[N+](C)(CC)CCO", "growth": "102%"}, {"smiles": "CCOC(=O)C/C(C)=N\\O", "growth": "107%"}, {"smiles": "COc1cc(CCN=Cc2ccccc2O)c([N+](=O)[O-])cc1OC", "growth": "109%"}, {"smiles": "O=[N+]([O-])c1ccc(CO)cc1", "growth": "99.1%"}, {"smiles": "O=C(Nc1ccccc1C(=O)NCC1CC1)c1cccs1", "growth": "98.4%"}, {"smiles": "COc1cc(CN)ccc1O", "growth": "90.1%"}, {"smiles": "N#CC(=Nc1cccc(F)c1)C1=C(O)c2ccccc2C1=O", "growth": "82.8%"}, {"smiles": "CC(=O)OCC1OC(OC2=C(CC=C(C)C)C(=O)c3ccccc3C2=O)C(OC(C)=O)C(OC(C)=O)C1OC(C)=O", "note": "(stereo unspecified)", "growth": "-23.8% (active)"}, {"smiles": "O=[N+]([O-])c1ccccc1S(=O)c1ccccc1[N+](=O)[O-]", "growth": "83.3%"}, {"smiles": "CC(=O)OCC1CCCO1", "note": "(stereo unspecified)", "growth": "99.8%"}, {"smiles": "CC(C(=O)O)(C1CCCCC1)C1(O)CCCCC1", "note": "(stereo unspecified)", "growth": "113%"}, {"smiles": "COc1cc(/C=C/C(=O)c2ccccc2)cc(OC)c1OC", "growth": "54.9%"}, {"smiles": "O=C1OC(c2ccc(F)cc2)CC1CN1CCOCC1", "note": "(stereo unspecified)", "growth": "110%"}, {"smiles": "OC1OC(COC(c2ccccc2)(c2ccccc2)c2ccccc2)C(O)C(O)C1O", "note": "(stereo unspecified)", "growth": "85.5%"}, {"smiles": "O=C(NCCNC(=O)c1ccc(Cl)cc1Cl)c1ccc(Cl)cc1Cl", "growth": "91.1%"}, {"smiles": "CC(C)(N)COS(=O)(=O)O", "growth": "102%"}, {"smiles": "C=CCCCCCCCCCOC(C)=O", "growth": "95.7%"}, {"smiles": "O=C(NCc1ccco1)Nc1c(Cl)cc(Cl)cc1Cl", "growth": "101%"}, {"smiles": "CCOC(=O)C1=C(Nc2ccc(Br)cc2)C(=O)N(CC)C1", "growth": "84.2%"}, {"smiles": "CN(C)c1ccc(C(c2ccc(O)cc2)c2ccc(N(C)C)cc2)cc1", "growth": "79.8%"}, {"smiles": "S=C1NCc2cncnc2N1", "growth": "108%"}, {"smiles": "C/C(=N\\NC(=O)c1ccccc1N)c1ccccc1O", "growth": "32%"}, {"smiles": "CC(C)(C)n1nc(C2CC2)c(Br)c1NC(=O)c1ccccc1F", "growth": "90.7%"}, {"smiles": "O=C(O)CCC(NC(=O)OCc1ccccc1)C(=O)O", "note": "(stereo unspecified)", "growth": "90.5%"}, {"smiles": "Nc1ccccc1SC(CC(=O)c1ccccc1)c1c(Cl)cccc1Cl", "note": "(stereo unspecified)", "growth": "73.9%"}, {"smiles": "O=C(O)CSCSCC(=O)O", "growth": "100%"}, {"smiles": "NC(CSC(c1ccccc1)(c1ccccc1)c1ccccc1)C(=O)O", "note": "(stereo unspecified)", "growth": "48%"}, {"smiles": "CCCC[P+](c1ccccc1)(c1ccccc1)c1ccccc1", "growth": "44.3%"}, {"smiles": "CC(CN1CCCCC1)NC(=O)c1scnc1-c1ccccc1", "note": "(stereo unspecified)", "growth": "107%"}, {"smiles": "COc1ccc(C(=O)C(Br)C(Br)C(=O)O)cc1", "note": "(stereo unspecified)", "growth": "98.4%"}, {"smiles": "CCOC(=O)c1coc(C(=O)OCC)c1C(=O)OCC", "growth": "112%"}, {"smiles": "O=C(OCC(O)C1OC(c2ccccc2)OC(COC(=O)c2ccccc2)C1O)c1ccccc1", "note": "(stereo unspecified)", "growth": "108%"}, {"smiles": "COc1ccc(/C(C#N)=C2C=C/C(=N/O)c3ccccc3\\2)cc1", "growth": "6.75% (active)"}, {"smiles": "Nc1ccc(N)c([N+](=O)[O-])c1", "growth": "98.5%"}, {"smiles": "Cc1ccccc1C1N=C2Oc3ccccc3C=C2C(=O)N1", "note": "(stereo unspecified)", "growth": "35.1%"}, {"smiles": "O=C(Nc1ccccc1)OCCc1ccccc1", "growth": "104%"}]}]}
